Hit rate of the full screen: of about 320,000 compounds, about 3,100 (0.97%) were called active. Shown is part of a subset that was picked to be rich in actives. Values without a mark were called inactive.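 How the source made its calls: active means mean replicate inhibition of at least 70% and a set share of replicates each scoring 70 or more; inconclusive means meets just one of the two criteria; inactive means fails both criteria.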

The target of this experiment is Scavenger receptor class B member 1 (Mus musculus) (UniProt Q61009). Put plainly: inhibitors of SR-BI mediated HDL lipid uptake, primary screen, ldlA[mSR-BI] cells, fluorescence, single point (AID 488896).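 Further: 0% = median of neutral control wells and 100% = median of positive control wells.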 As to conditions: ldlA[mSR-BI] CHO cells, DiI-HDL uptake fluorescence, 3 h; at 12.5 µM; active compounds read high.
Chain of Scavenger receptor class B member 1 (Mus musculus) (Q61009 whole entry, looked up): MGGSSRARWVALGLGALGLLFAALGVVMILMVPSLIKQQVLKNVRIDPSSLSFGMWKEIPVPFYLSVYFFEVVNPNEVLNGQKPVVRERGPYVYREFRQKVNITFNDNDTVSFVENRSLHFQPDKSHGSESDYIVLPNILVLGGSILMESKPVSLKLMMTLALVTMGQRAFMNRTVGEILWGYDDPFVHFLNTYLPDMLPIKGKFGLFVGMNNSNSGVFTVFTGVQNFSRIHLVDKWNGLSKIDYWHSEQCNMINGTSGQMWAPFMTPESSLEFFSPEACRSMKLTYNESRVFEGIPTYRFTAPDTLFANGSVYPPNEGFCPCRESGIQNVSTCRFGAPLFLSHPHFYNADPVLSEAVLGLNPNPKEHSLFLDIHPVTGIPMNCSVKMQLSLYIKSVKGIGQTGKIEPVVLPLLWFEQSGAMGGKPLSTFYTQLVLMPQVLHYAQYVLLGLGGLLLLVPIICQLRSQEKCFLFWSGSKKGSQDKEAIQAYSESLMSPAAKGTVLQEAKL
With `O=C(Nc1ccc(NC(=O)c2ccc3c(c2)OCO3)cc1)c1cccc(Cl)c1`, the inhibition (commonly the relative decrease from the control value, in per cent) is -14.8%.
Consider `CC(C)c1ccc(C=NNc2ccc([N+](=O)[O-])cn2)cc1`, for which the inhibition is -2.92%.
Turning to `CCN1CCC(O)(/C=C/c2ccc(C)cc2)C(C(=O)/C=C/c2ccc(C)cc2)C1` (stereo not drawn), the inhibition is 24.5%.
Regarding `COc1ccc(Br)cc1C(=O)Nc1cccc(C)c1C`, the inhibition was 76.2% (active).
With `O=C(NOCc1ccccc1)c1cccc([N+](=O)[O-])c1`, the inhibition was -13.8%.
On to `COc1ccc2nc(N3C(=O)C(O)=C(C(=O)c4ccco4)C3c3ccco3)sc2c1` (stereo not drawn), for which the inhibition is -2.11%.
Consider `COc1cc(/C=C/C2=CC(C)(C)NC(=S)N2)cc(OC)c1OC`, for which the inhibition was 26.3%.
Turning to `Cc1ccc(C(=O)O)cc1NC(=O)c1ccc(Cn2nc(C)c(Cl)c2C)o1`, the inhibition was 4.04%.
Regarding `Cc1nc(Cl)cc(N/N=C/c2ccccc2)n1`, the inhibition was 15.7%.
Regarding `CC(=O)Nc1ccc(-c2csc(NC=C3C(=O)OC(C)(C)OC3=O)n2)cc1`, the inhibition was 4.07%.
In the case of `O=C(Nc1ccc(N2CCOCC2)cc1)c1cccc(S(=O)(=O)N2CCOCC2)c1`, the inhibition was 65.7%.
As to `N#CC1(Nc2ccc(-c3ccc(Cl)cc3)cc2)CCCC1`, the inhibition was 5.44%.
To `CCCCCCC(=O)Nc1nc(C)c(-c2csc(Nc3cc(Cl)ccc3OC)n2)s1` belongs 97.4% (active); to `CCOC(=O)N(Cc1ccccc1)C1CC1`, 1.61%; to `CN(C)c1ccc(CSc2ccccc2)cc1`, -8.91%.
Take `COc1cc(/C=C/c2ccc(/C=C/c3cc(OC)c(OC)c(OC)c3)cc2)cc(OC)c1OC`: the inhibition is 51.2%.
The same measure for `Cn1c(=S)sc2ccc3ccccc3c21`: 5.87%.
`O=C(O)C1C2C=CC(O2)C1C(=O)Nc1ccccn1` (stereo not drawn): the inhibition was -12.6%.
Turning to `COc1cc2c(cc1OC)C(Cc1cc(OC)c(OC)cc1[N+](=O)[O-])=NCC2`, the inhibition is -13%.
To `CCC(=O)Nc1ccc(C(=O)N2CCN(C(=O)c3ccco3)CC2)cc1` belongs -9.2%; to `CCCCN1C(=O)/C(=C/C=C2/C=Cc3ccccc3N2CC)SC1=S`, 146% (active); to `CN(C)c1ccc(/C=N/Nc2cc(N3CCOCC3)nc(N3CCOCC3)n2)cc1`, 78.8% (active).
In the case of `CC(C)Cn1cnc2c(SCc3ccc(Cl)cc3)nc(N)nc21`, the inhibition was 7.71%.
As to `O=C(Cc1ccc(NC(=O)C2CCCN(C(=O)CCc3ccccc3)C2)cc1)Nc1ccc(C(=O)N2CCOCC2)cc1` (stereo not drawn), the inhibition is 58.6%.
Regarding `COc1ccc(/C=N/Nc2cc(N3CCOCC3)nc(C)n2)c(OC)c1`, the inhibition is 52.8%.
For `COc1ccc2sc(-c3ccc(N(C)C)cc3)c(C#CCO)c2c1`, the inhibition was 99.4% (active).
On to `O=C1C2C3C=CC(C3)C2C(=O)N1c1ncc([N+](=O)[O-])s1` (stereo not drawn), for which the inhibition is -8.82%.
As for `Cc1csc(NC(=O)Nc2ccccc2[N+](=O)[O-])n1`, the inhibition was 2.45%.
As for `Cc1cc(C)c(C=NNc2nc3c([nH]2)c(=O)n(C)c(=O)n3C)c(C)c1`, the inhibition was -12.4%.
In the case of `Cc1c(Cl)c([N+](=O)[O-])nn1CCCC(=O)Nc1cc(Cl)ccc1Cl`, the inhibition was -14.8%.
On to `Cc1nc(N)nc(Cl)c1CCC1OCCO1`, for which the inhibition is -19.5%.
To `OCC(O)C1OCOC(C(O)CO)C1O` (stereo not drawn) belongs -38.2%; to `CCOc1ccc(N/C=C/C(=O)c2ccccc2)cc1`, -1.21%.
With `COc1cccc(NC(=O)CN2CCN(c3nc(-c4cccc(OC)c4)cs3)CC2)c1`, the inhibition was 19.1%.
The same measure for `Cc1cc(C)cc(NC(=O)NC2CCN(CC(=O)Nc3cccc(Cl)c3C)CC2)c1`: 74.4% (active).
In the case of `Nc1cccc(-c2cc(-c3ccccc3)nc(-c3cccc(N)c3)n2)c1`, the inhibition was 102% (active).
For `COc1cccc(C(=O)Nc2ccc(N3CCCC3)cc2)c1`, the inhibition is 80.4% (active).
Take `COc1ccc(C(CNC(=O)c2cccc(NS(=O)(=O)c3ccc(C)c(F)c3)c2)N2CCCC2)cc1` (stereo not drawn): the inhibition was -24.5%.
For `CCOC(=O)COc1ccc([N+](=O)[O-])cc1`, the inhibition is -24.5%.
Turning to `COc1ccc2sc(-c3ccc(S(C)(=O)=O)cc3)c(-c3ccc(C(N)=O)cc3)c2c1`, the inhibition is 54.1%.
To `COc1ccc(CNC(=O)CN2C(=O)c3ccccc3S2(=O)=O)cc1` belongs -16.4%.
To `COC(=O)c1cnc(Nc2cc(C)ccc2OC)c2ccccc12` belongs 11.3%; to `O=C1/C(=C\c2ccc(O)cc2)CCC1CNc1ccc(Cl)cc1` (stereo not drawn), 18.3%.
With `C/C(=N\NC(=O)c1ccc(NS(=O)(=O)c2cccs2)cc1)c1ccc2ccccc2c1`, the inhibition is 75.7% (active).
Take `CCCN(CCC)S(=O)(=O)c1cc2c(cc1Br)CCN2C(=O)CC`: the inhibition is 7.1%.
`NC(=O)C1(Nc2ccccc2Cl)CCCC1`: the inhibition is -5.33%.
The same measure for `CCNCCC(=O)N1c2ccccc2Sc2ccc(NC(=O)OCC)cc21`: -8.72%.
On to `Cc1c(NS(=O)(=O)c2cccc(C(=O)Nc3ccc(SC(F)F)cc3)c2)c(=O)n(-c2ccccc2)n1C`, for which the inhibition is 10.9%.
Turning to `CC1=NN(C(=O)c2ccccc2Br)C(O)(c2cccnc2)C1` (stereo not drawn), the inhibition was -13.8%.
To `c1ccc(CNc2ncnc3[nH]ncc23)cc1` belongs -13.5%.
The same measure for `COC(=O)c1cc(Oc2ccc(S(=O)(=O)N3CCOCC3)cc2[N+](=O)[O-])cc(C(=O)OC)c1`: 70.8% (active); for `C#CCOCCOCCOCCNc1nc(N2CCN(C(=O)Cn3cc(CCO)nn3)CC2)nc(N2CCN(C(=O)[C@H](CCCCN)n3cc(CCCC)nn3)CC2)n1`: -18.7%.
Consider `COc1cccc(N(CC(=O)NC2CCCC2)C(=O)CCCC(=O)Nc2ccccn2)c1`, for which the inhibition is 21.1%.
With `O=c1c2ccccc2ncn1CCc1ccncc1`, the inhibition was -5.47%.
On to `N#CC1=C(N)Oc2cc(N)ccc2C1c1ccccc1` (stereo not drawn), for which the inhibition was -23.9%.
As to `COc1ccc(-c2nnn(CC(=O)N(CCO)C(C(=O)NC3CCCC3)c3ccc(F)cc3)n2)cc1` (stereo not drawn), the inhibition was 10.5%.
The same measure for `COc1ccc(NC(=S)NCC2CCN(c3ccc(OC)cc3)C2)cc1` (stereo not drawn): 27.5%; for `NC(=O)C1(N2CCCC2)CCN(Cc2ccccc2)CC1`: -9.32%; for `CC(C)CC(=O)N1CCN(Cc2ccccc2Br)CC1`: 82.7% (active).
As for `CCOc1cc(N2CCOCC2)c(OCC)cc1NC(=O)COc1cccc(Cl)c1`, the inhibition is 74.8% (active).
Regarding `C/C(CC(=O)NC(C)c1ccccc1)=N\NC(N)=S` (stereo not drawn), the inhibition was 86.3% (active).
`CCOc1cc(C=NNC(=O)CCCC(=O)NN=Cc2ccc(O)c(OCC)c2)ccc1O`: the inhibition was 7.36%.
Consider `COc1cccc(CC(=O)Nc2ccc(-c3csc(C)n3)cc2)c1`, for which the inhibition is 22%.
Turning to `CSCCC(NS(=O)(=O)c1ccc(C)cc1)C(=O)N(C)CC(=O)Nc1ccccc1Br` (stereo not drawn), the inhibition was 16.3%.
Regarding `NNc1cccc(C=Cc2ccccc2)cc1=O`, the inhibition was 16.6%.
The same measure for `COc1ccccc1NC(=O)c1ccc(C)s1`: 18%.
As to `NC1=NOC(=O)C1C1CCCCC1` (stereo not drawn), the inhibition is -14.7%.
In the case of `Cc1ccc(OCC(=O)NC(C)c2ccccc2)cc1C` (stereo not drawn), the inhibition was 0.888%.
Take `O=C(N/N=C/c1cc(Cl)cc([N+](=O)[O-])c1O)C(O)(c1ccccc1)c1ccccc1`: the inhibition is 77.8% (active).
Regarding `O=C(NCCCO)c1cc2c([nH]c3ccccc32)c(-c2ccc(F)cc2)n1`, the inhibition was 73.4% (active).
`COc1cccc(/C=N/Nc2cc(C)nc(-c3ccccc3O)n2)c1O`: the inhibition is 84.7% (active).
`COc1ccc2nc(Nc3nc(-c4ccncc4)cs3)sc2c1`: the inhibition is 80.2% (active).
`COc1ccc(CCN(C(=O)COc2ccccc2)c2nc(-c3ccccc3)cs2)cc1OC`: the inhibition is 24.1%.
Consider `O=C(COc1ccc(/C=N/NC(=O)c2ccc(O)cc2)cc1)Nc1ccc([N+](=O)[O-])cc1`, for which the inhibition was 24.6%.
Consider `CCOc1cc(NS(=O)(=O)c2ccc(OC)cc2)c(OCC)cc1NC(C)=O`, for which the inhibition was -2.12%.
To `Cc1[nH]n(-c2ccccc2)c(=O)c1/C=N/NC(=O)c1ccoc1C` belongs 69.6%.
The same measure for `O=C1c2ccccc2C(=O)N1CCCCCCN1C(=O)c2ccccc2C1=O`: 7.39%; for `Nc1nonc1-n1nnc(C(=O)N/N=C/c2cc(Br)ccc2O)c1CSC1=NCCS1`: 104% (active).
On to `O=C(CN1CCC(NC(=O)Nc2ccccc2)CC1)Nc1cccc([N+](=O)[O-])c1`, for which the inhibition was 30.9%.
To `COc1ccc(-c2c(C)cc3oc(=O)cc(-c4ccccc4)c3c2C)cc1OC` belongs 66.6%; to `COc1cc(/C=N/NC(=O)Cc2ccccc2)cc(OC)c1OC`, 3.39%.
As to `O=C(NNC(=O)c1ccc2ccccc2c1)c1ccc(Cl)cc1`, the inhibition is -17.1%.
Take `COc1ccc(Nc2nc(-c3cccnc3)nc3ccccc23)cn1`: the inhibition is 31.9%.
As to `CC(C)(C)OC(=O)N(Cc1ccccc1)Cc1ccc(OCc2cccc(NC(=O)c3ccccc3)c2)cc1`, the inhibition was 30.4%.
Regarding `c1ccc(-c2nnc(N3CCOCC3)c3ccccc23)cc1`, the inhibition was 27.8%.
As for `Cc1cccc(NC(=O)c2ccc([N+](=O)[O-])o2)c1`, the inhibition was 0.0135%.
As to `CCOC(=O)/C(=C\c1ccc([N+](=O)[O-])cc1)C(=O)c1cc(C(C)=O)c(Nc2ccccc2)s1`, the inhibition was 80.9% (active).
To `O=C(Cc1cc(=O)[nH][nH]1)N/N=C/c1ccccc1[N+](=O)[O-]` belongs -19.1%; to `O=C(CSc1nnc(-c2c[nH]c3ccccc23)n1-c1ccc(F)cc1)NCc1ccco1`, 20.6%; to `CCCOC(=O)c1[nH]c2c(c1C)C(=O)CC(c1cccs1)C2` (stereo not drawn), 59.1%.
As to `Cc1nc(Nc2ccccc2C)c2cnn(C)c2n1`, the inhibition was -3.29%.
With `CC(=O)OC1CCC2(C)C(=CCC3C4CC(=O)N(O)C(=O)C4(C)CCC32)C1` (stereo not drawn), the inhibition was -19%.
Consider `CCCC(=O)N(CCN1CCOCC1)c1nc2ccc(OCC)cc2s1`, for which the inhibition is 40.2%.
